Assay results from PubChem BioAssay (EPA / NIEHS).
Results filed as inconclusive are left out. Calls of active or inactive are those of the source. How the source made its calls, unless noted: active means hit-call score of the fitted dose curve at least 0.9, where 1 is the maximum; inactive means score below 0.9.

Tests used:
[1] = target: Myc proto-oncogene protein (Homo sapiens) (UniProt P01106); assay: ATG_Myc_CIS: Attagene CIS-FACTORIAL HepG2 Assay for human Myelocytomatosis (Myc) Proto-Oncogene Transcription Factor (AID 2282990); conditions: HepG2, Attagene cis-reporter transcription factor activity; actives raise or lower the signal
In short: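 HepG2 cells transiently transfected with multiple cis-promoter-driven reporter transcription units, so endogenous TF activity is read. After 24 h compound exposure, reporter mRNA was quantified by RT-PCR, 6-FAM labelling, HpaI digestion and capillary electrophoresis; bidirectional fit versus DMSO.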

[2] = ATG_Oct_MLP_CIS: Attagene CIS-FACTORIAL HepG2 Assay for human Octamer-Binding Transcription Factor (Oct) (AID 2282993); conditions: HepG2 Attagene cis-factorial Oct reporter, mRNA; actives raise or lower the signal
In short: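 Readout is reporter transcript level from RT-PCR with fluorescent primer extension and capillary electrophoresis, fitted in both directions against DMSO. Transfected HepG2 reporter units report endogenous factor activity after 24 h dosing.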

[3] = target: human Peroxisome Proliferator-activated Receptor alpha (PPARa), PPARA (gene 5465) (UniProt Q07869); assay: ATG_PPARa_TRANS: Attagene TRANS-FACTORIAL HepG2 Assay for human Peroxisome Proliferator-activated Receptor alpha (PPARa) (AID 2283001; active means hit-call score of the fitted dose curve at least 0.9, where 1 is the maximum)
In short: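 Gain-of-signal endpoint: reporter mRNA induction relative to DMSO, detected by fluorescent RT-PCR and capillary electrophoresis. HepG2 cells transiently carried GAL4-UAS-driven reporter units plus NR-Gal4 fusion; exposure lasted 24 h.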

[4] = target: human Peroxisome Proliferator-activated Receptor delta (PPARd), PPARD (gene 5467) (UniProt Q03181); assay: ATG_PPARd_TRANS: Attagene TRANS-FACTORIAL HepG2 Assay for human Peroxisome Proliferator-activated Receptor delta (PPARd) (AID 2283002; active means hit-call score of the fitted dose curve at least 0.9, where 1 is the maximum)
In short: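 HepG2 cells transiently transfected with multiplexed GAL4-UAS reporter units and exogenous chimeric NR-Gal4 proteins; 24 h compound exposure. Reporter mRNA measured by RT-PCR, 6-FAM labelling, HpaI digestion and capillary electrophoresis; gain of signal versus DMSO.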

[5] = target: human Retinoic Acid Receptor beta (RARb), RARB (gene 5915) (UniProt P10826); assay: ATG_RARb_TRANS: Attagene TRANS-FACTORIAL HepG2 Assay for human Retinoic Acid Receptor beta (AID 2283004; active means hit-call score of the fitted dose curve at least 0.9, where 1 is the maximum)
In short: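 HepG2 cells transiently transfected with multiplexed GAL4-UAS reporter units expressing chimeric NR–Gal4 fusions; 24 h compound exposure. Reporter mRNA quantified by RT-PCR, 6-FAM labelling, HpaI digestion and capillary electrophoresis; gain-of-signal fitted against DMSO baseline.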

[6] = target: Peroxisome proliferator-activated receptor gamma (Homo sapiens) (UniProt P37231); assay: ATG_PPARg_TRANS: Attagene TRANS-FACTORIAL HepG2 Assay for human Peroxisome Proliferator-activated Receptor-gamma (PPARg) (AID 2283007; active means hit-call score of the fitted dose curve at least 0.9, where 1 is the maximum)
In short: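 Human hepatoma HepG2, transient MRTU transfection, 24 h treatment. mRNA reporter signal by RT-PCR plus capillary electrophoresis, fluorescence detection; fitted for increase over DMSO negative control.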

[7] = target: Nuclear receptor subfamily 1 group I member 2 (Homo sapiens) (UniProt O75469); assay: ATG_PXR_TRANS: Attagene TRANS-FACTORIAL HepG2 Assay for human Pregnane X Receptor (PXR) (AID 2283008; active means hit-call score of the fitted dose curve at least 0.9, where 1 is the maximum)
In short: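 Fluorescence intensity of FAM-labelled, HpaI-digested reporter amplicons, separated by capillary electrophoresis, quantifies induction. HepG2 cells with PXR-Gal4 trans-reporter system were exposed 24 h; DMSO defines baseline.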

[8] = target: human Retinoic Acid Receptor gamma (RARg), RARG (gene 5916) (UniProt P13631); assay: ATG_RARg_TRANS: Attagene TRANS-FACTORIAL HepG2 Assay for human Retinoic Acid Receptor gamma (RARg) (AID 2283009; active means hit-call score of the fitted dose curve at least 0.9, where 1 is the maximum)
In short: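 HepG2 transiently transfected with GAL4-UAS reporter units and chimeric NR-Gal4 constructs; 24 h compound exposure. Reporter mRNA quantified by RT-PCR, FAM labeling, HpaI digestion and capillary electrophoresis; gain-of-signal versus DMSO.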

[9] = target: human RAR-related Orphan Receptor beta (RORb), RORB (gene 6096) (UniProt Q92753); assay: ATG_RORb_TRANS: Attagene TRANS-FACTORIAL HepG2 Assay for human RAR-related Orphan Receptor beta (RORb) (AID 2283010; active means hit-call score of the fitted dose curve at least 0.9, where 1 is the maximum)
In short: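 HepG2 cells transiently transfected with GAL4-UAS reporter units expressing chimeric NR-Gal4 protein; reporter mRNA measured 24 h after dosing by RT-PCR, 6-FAM labelling and capillary electrophoresis. Gain-of-signal fitted relative to DMSO baseline.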

[10] = ATG_NFI_CIS: Attagene CIS-FACTORIAL HepG2 Assay for human Nuclear Factor I (NFI) (AID 2282989); conditions: HepG2 cis-regulatory reporter, NFI response element transcription; actives raise or lower the signal
In short: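 Reporter transcripts were measured by RT-PCR with fluorescent primer extension and capillary electrophoresis 24 h post-treatment. HepG2 cells carried transiently transfected cis-regulated reporter constructs reporting endogenous factor activity; gain or loss fitted against DMSO baseline.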

[11] = ATG_NF_kB_CIS: Attagene CIS-FACTORIAL HepG2 Assay for human Nuclear Factor Kappa B (NF-kB) (AID 2282991); conditions: HepG2 Attagene cis-factorial NF-kB reporter mRNA; actives raise or lower the signal
In short: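 Multiplexed cis-reporter assay in transiently transfected HepG2. 24 h treatment; RNA isolated, RT-PCR, labelled fragments resolved by CE. DMSO baseline.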

[12] = ATG_NRF2_ARE_CIS: Attagene CIS-FACTORIAL HepG2 Assay for human Nuclear Factor Erythroid 2 Related Factor 2 (NFR2) response to Antioxidant Response Elements (ARE) (AID 2282992); conditions: HepG2 Attagene ARE/NRF2 reporter, transcription factor activity; actives raise or lower the signal;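 on AC50: reporter mRNA level measured by RT-PCR and capillary electrophoresis fluorescence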
In short: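 Cis-factorial assay: transfected HepG2 reporter library, 24 h dosing, mRNA readout via RT-PCR/CE; DMSO-referenced bidirectional analysis.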

[13] = target: Cellular tumor antigen p53 (Homo sapiens) (UniProt P04637); assay: ATG_p53_CIS: Attagene CIS-FACTORIAL HepG2 Assay for human p53 Transcription Factor (AID 2282994); conditions: HepG2 p53 cis-element reporter, Attagene mRNA; actives raise or lower the signal
In short: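 Using HepG2 hepatoma cells carrying cis-acting multiplexed reporters, mRNA induction is detected after a 24 h exposure. Gain- and loss-of-signal responses are fitted relative to DMSO-treated cells.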

[14] = BSK_3C_TissueFactor: BioMAP Diversity Plus: 3C Assay for Tissue Factor Biomarker Activity (AID 2282997); conditions: BioMAP 3C HUVEC, tissue factor biomarker readout; actives raise or lower the signal
In short: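 Primary human umbilical vein endothelial cells in the 3C system were exposed to test chemical for 24 h, then Tissue Factor measured by ELISA. Activity was fitted bidirectionally against DMSO as negative control and baseline.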

[15] = BSK_3C_uPAR: BioMAP Diversity Plus: 3C Assay for Urokinase-type plasminogen activator receptor (uPAR) Biomarker Activity (AID 2282998); conditions: BioMAP 3C HUVEC, uPAR biomarker ELISA; actives raise or lower the signal
In short: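 Cell-surface uPAR on HUVEC (3C system) read by ELISA at 24 h post-treatment, with DMSO as baseline and fitting in both directions. Parallel cultures stained with SRB to flag overt cytotoxicity.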

[16] = BSK_3C_VCAM1: BioMAP Diversity Plus: 3C Assay for Vascular cell adhesion molecule 1 (VCAM1) Biomarker Activity (AID 2282999); conditions: BioMAP 3C HUVEC, VCAM1 ELISA, cytokine-stimulated; actives raise or lower the signal
In short: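 Human umbilical vein endothelial cells were dosed with compound for 24 h, after which cell-surface VCAM-1 was quantified by ELISA. Bidirectional curve fitting used DMSO as negative control and activity baseline.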

[17] = BSK_4H_Eotaxin3: BioMAP Diversity Plus: 4H Assay for Eotaxin 3 Biomarker Activity (AID 2283000); conditions: primary human endothelial cells (HUVEC); actives raise or lower the signal;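 further: CCL26 protein level quantified by ELISA in parallel with SRB cytotoxicity check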
In short: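 HUVEC, 24 h post-dose, ELISA for Eotaxin-3/CCL26. Gain or loss of signal fitted bidirectionally vs DMSO baseline.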

[18] = read-out: Intercellular Adhesion Molecule 1 (ICAM1), ICAM1 (gene 3383); assay: BSK_3C_ICAM1: BioMAP Diversity Plus: 3C Assay for Intercellular Adhesion Molecule 1 (ICAM1) Biomarker Activity (AID 2283003); conditions: primary human endothelial cells (HUVEC); actives raise or lower the signal
In short: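 HUVEC primary cells stimulated under 3C conditions; ICAM1 measured by ELISA 24 h after compound dosing. Curves fitted bidirectionally against the DMSO baseline. Overt cytotoxicity checked by SRB staining of parallel cultures.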

[19] = BSK_3C_Proliferation: Cell Proliferation Assessment in the BioMAP Diversity Plus: 3C Assay (AID 2283006); conditions: primary human endothelial cells (HUVEC);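 on AC50: potency may reflect either rise or fall in cell number versus DMSO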
In short: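 Subconfluent HUVEC (3C system) cultured with chemical; relative cell number read at 48 h by sulforhodamine B total-protein staining (0.1% SRB after 10% TCA fixation, 560 nm). Bidirectional fit relative to DMSO.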

[20] = target: Retinoic acid receptor alpha (Homo sapiens) (UniProt P10276); assay: ATG_RARa_TRANS: Attagene TRANS-FACTORIAL HepG2 Assay for human Retinoic Acid Receptor alpha (RARa) (AID 2283005; active means hit-call score of the fitted dose curve at least 0.9, where 1 is the maximum)
In short: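 HepG2 cells transiently transfected with multiple reporter units expressing chimeric RARα-GAL4 fusion, with GAL4-UAS-driven reporters. After 24 h compound exposure, reporter mRNA induction quantified by RT-PCR and capillary electrophoresis with fluorescent labeling; gain-of-signal fitted relative to DMSO control.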

Measured: AC50

human Peroxisome Proliferator-activated Receptor delta (PPARd), PPARD (gene 5467), sequence (Q03181 whole entry, looked up, the tested form may be a part): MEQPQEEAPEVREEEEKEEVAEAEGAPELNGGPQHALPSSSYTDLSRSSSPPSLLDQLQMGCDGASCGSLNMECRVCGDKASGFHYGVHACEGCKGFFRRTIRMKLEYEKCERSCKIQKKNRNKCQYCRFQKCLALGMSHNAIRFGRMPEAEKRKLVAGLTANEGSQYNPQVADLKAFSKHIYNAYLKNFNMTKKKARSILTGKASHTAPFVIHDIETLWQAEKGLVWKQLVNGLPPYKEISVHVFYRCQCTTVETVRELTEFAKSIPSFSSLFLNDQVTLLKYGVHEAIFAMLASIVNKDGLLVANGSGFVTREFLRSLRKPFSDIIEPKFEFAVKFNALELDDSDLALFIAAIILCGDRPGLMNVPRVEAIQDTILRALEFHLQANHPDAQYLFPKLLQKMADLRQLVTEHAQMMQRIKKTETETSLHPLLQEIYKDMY
Nuclear receptor subfamily 1 group I member 2 (Homo sapiens), sequence (O75469 whole entry, looked up, the tested form may be a part): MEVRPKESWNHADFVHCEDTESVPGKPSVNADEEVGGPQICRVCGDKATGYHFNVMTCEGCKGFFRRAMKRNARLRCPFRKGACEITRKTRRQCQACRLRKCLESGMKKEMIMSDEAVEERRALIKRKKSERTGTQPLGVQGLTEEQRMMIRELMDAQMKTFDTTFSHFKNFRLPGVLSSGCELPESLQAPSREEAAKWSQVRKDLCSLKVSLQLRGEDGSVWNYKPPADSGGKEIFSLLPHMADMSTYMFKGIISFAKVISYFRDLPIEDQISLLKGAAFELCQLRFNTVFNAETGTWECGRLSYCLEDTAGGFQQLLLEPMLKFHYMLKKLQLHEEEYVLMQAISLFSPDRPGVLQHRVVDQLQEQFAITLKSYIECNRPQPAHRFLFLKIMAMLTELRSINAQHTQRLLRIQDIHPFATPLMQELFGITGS
Peroxisome proliferator-activated receptor gamma (Homo sapiens), sequence (P37231 whole entry, looked up): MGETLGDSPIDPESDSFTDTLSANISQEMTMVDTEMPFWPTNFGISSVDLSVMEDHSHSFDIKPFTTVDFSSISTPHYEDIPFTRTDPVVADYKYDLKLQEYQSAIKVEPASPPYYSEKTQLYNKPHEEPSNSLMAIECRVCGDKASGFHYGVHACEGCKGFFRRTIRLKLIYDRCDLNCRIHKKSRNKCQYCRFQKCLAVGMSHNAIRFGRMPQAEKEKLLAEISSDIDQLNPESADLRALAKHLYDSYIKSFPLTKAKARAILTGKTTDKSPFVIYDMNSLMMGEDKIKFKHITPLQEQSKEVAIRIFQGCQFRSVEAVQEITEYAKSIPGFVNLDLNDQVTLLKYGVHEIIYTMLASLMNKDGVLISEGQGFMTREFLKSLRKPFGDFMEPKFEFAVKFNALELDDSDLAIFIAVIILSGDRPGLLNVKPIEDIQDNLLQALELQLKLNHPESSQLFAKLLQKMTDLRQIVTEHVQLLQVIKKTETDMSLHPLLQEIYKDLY
human RAR-related Orphan Receptor beta (RORb), RORB (gene 6096), sequence (Q92753 whole entry, looked up, the tested form may be a part): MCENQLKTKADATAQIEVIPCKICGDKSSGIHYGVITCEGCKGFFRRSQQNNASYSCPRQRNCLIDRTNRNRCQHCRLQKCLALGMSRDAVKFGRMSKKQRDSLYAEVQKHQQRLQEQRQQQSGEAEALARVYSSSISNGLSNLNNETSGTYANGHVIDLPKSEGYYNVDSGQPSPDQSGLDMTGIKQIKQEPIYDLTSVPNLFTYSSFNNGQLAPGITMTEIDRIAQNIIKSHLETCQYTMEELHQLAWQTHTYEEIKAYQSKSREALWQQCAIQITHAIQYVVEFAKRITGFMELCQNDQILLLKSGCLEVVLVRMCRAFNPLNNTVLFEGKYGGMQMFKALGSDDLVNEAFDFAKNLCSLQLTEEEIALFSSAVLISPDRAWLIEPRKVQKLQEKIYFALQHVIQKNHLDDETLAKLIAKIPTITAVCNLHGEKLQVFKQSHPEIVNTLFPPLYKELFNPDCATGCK
human Retinoic Acid Receptor gamma (RARg), RARG (gene 5916), sequence (P13631 whole entry, looked up, the tested form may be a part): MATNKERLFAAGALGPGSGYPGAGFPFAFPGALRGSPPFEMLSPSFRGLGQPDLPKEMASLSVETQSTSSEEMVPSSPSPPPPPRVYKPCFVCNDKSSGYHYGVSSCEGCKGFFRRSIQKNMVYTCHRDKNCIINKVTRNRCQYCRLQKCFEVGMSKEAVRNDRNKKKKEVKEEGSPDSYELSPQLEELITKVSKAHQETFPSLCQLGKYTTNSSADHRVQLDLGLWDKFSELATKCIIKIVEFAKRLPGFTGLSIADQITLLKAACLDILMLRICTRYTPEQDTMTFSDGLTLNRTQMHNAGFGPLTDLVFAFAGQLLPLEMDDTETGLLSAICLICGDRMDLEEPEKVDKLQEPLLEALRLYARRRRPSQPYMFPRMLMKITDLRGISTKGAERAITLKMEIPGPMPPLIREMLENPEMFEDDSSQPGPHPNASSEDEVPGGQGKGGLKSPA
human Retinoic Acid Receptor beta (RARb), RARB (gene 5915), sequence (P10826 whole entry, looked up, the tested form may be a part): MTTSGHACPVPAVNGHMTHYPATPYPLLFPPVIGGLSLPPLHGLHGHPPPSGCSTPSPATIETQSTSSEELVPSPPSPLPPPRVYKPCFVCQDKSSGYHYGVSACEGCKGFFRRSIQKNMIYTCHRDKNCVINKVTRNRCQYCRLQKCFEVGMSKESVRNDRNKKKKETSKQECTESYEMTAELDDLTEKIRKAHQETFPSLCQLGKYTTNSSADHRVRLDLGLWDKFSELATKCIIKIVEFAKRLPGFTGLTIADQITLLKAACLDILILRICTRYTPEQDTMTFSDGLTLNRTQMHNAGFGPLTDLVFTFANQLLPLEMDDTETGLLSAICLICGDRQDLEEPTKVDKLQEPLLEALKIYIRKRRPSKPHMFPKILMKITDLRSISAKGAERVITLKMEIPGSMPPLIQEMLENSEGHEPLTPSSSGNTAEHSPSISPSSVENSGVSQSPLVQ
human Peroxisome Proliferator-activated Receptor alpha (PPARa), PPARA (gene 5465), sequence (Q07869 whole entry, looked up, the tested form may be a part): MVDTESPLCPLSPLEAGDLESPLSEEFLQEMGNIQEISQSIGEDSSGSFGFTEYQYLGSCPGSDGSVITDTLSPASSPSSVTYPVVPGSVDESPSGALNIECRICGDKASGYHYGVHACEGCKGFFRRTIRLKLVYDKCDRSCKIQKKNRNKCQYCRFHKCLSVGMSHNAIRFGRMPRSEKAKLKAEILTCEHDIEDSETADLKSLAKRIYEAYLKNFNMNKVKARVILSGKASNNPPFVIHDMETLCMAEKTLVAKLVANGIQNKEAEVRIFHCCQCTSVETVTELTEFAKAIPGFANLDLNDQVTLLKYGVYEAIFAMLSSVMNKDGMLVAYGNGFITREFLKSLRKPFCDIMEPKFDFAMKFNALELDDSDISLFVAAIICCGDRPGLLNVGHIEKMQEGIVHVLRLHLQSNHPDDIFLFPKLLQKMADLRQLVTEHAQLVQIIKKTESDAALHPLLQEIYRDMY
Cellular tumor antigen p53 (Homo sapiens), sequence (P04637 whole entry, looked up): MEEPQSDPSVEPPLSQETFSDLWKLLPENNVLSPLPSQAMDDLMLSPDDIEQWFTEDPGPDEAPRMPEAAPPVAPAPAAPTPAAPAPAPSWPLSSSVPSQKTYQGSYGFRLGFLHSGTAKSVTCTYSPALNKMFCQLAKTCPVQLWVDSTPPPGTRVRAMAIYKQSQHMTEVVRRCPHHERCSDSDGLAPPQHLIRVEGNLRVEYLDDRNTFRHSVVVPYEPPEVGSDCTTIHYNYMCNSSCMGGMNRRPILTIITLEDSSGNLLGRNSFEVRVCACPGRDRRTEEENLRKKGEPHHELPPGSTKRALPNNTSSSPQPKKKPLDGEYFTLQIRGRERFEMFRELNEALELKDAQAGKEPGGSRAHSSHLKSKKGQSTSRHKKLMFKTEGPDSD
Retinoic acid receptor alpha (Homo sapiens), sequence (P10276 whole entry, looked up, the tested form may be a part): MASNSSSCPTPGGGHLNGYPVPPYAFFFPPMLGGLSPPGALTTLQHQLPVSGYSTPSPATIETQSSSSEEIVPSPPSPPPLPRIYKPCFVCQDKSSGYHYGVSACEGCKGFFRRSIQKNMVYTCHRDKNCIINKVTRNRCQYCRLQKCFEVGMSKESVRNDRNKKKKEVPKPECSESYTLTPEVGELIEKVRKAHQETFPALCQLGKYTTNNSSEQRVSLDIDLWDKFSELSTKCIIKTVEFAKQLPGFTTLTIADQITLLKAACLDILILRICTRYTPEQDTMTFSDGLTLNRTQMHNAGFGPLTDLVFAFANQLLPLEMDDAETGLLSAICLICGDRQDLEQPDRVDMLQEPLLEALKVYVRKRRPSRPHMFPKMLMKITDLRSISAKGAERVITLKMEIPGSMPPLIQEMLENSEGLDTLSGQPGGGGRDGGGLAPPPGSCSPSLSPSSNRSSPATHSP
Myc proto-oncogene protein (Homo sapiens), sequence (P01106 whole entry, looked up): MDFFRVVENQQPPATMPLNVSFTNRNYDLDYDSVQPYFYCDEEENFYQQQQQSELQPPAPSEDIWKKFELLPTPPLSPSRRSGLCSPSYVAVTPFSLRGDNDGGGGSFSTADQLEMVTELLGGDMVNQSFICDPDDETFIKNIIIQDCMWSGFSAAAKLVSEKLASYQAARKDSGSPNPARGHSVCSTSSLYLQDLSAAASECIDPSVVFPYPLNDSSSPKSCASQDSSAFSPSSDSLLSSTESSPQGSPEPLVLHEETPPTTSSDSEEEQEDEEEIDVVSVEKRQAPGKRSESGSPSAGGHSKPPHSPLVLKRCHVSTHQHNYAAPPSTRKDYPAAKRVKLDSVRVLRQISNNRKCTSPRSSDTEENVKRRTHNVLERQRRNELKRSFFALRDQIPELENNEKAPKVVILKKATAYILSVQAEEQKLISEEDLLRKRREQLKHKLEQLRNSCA

Cc1ccc2ccccc2c1C
inactive: [1] | [2] | [3] | [4] | [5] | [6] | [7] | [8] | [9]

CCC[CH2][Sn]([CH2]CCC)([CH2]CCC)[O]C(=O)c1ccccc1
active: [12] 0.188 µM | [6] 0.0116 µM | [7] 0.344 µM
inactive: [10] | [11] | [2] | [13] | [3]

O=C(NCO)NCO
inactive: [10] | [11] | [12] | [2] | [13] | [3]

CCC[CH2][Sn]([Cl])([Cl])[Cl]
active: [12] 5.38 µM
inactive: [10] | [11] | [2] | [13] | [7] | [9]

O=Cc1cccc(Oc2ccccc2)c1
not listed: [1] | [4] | [8] | [13] | [20]
inactive: all other assays above

C=C(C)C#N
inactive: [10] | [2] | [13] | [5] | [20] | [9]

CC(C)(C)c1cc(O)ccc1O
active: [12] 9.05 µM | [2] 129 µM | [16] 28.1 µM | [19] 9.85 µM | [6] 52.5 µM | [7] 3.34 µM
inactive: [10] | [11] | [13] | [14] | [15] | [3] | [18]

O=P(O)(O)CN(CP(=O)(O)O)CP(=O)(O)O
inactive: [10] | [11] | [12] | [2] | [13] | [4] | [20] | [7] | [8] | [9]

CCC(C)c1cccc(C(C)CC)c1O (centres undefined)
active: [7] 4.53 µM
inactive: [10] | [11] | [2] | [13] | [4] | [5] | [20] | [6] | [8]
